Compounds with a hit are over-represented: about 10% of the library has one in this group of screens.
GLS inhibitor: qHTS for Inhibitors of Glutaminase (GLS) | Glutaminase kidney isoform, mitochondrial (Homo sapiens), O94925 | GLS enzymatic activity, qHTS titration | Potency, µM (highest dose often 45.5 µM), hits mostly inhibitors | actives 0.21% (n = 410,000) | AID 624170, 2012
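Two-point fluorescence kinetic (t0, 30 min RT) for hKGA; glutamate detected via glutamate oxidase–HRP–Amplex Red. Substrate: 1 mM L-glutamine solution; buffer 45 mM KH2PO4, pH 8.2.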
HP1b chromo inh: HTS for Inhibitors of HP1-beta Chromodomain Interactions with Methylated Histone Tails; AlphaScreen HP1-beta / biotin-H3K9me3 peptide binding; Potency, µM (top dose mostly 114 µM), actives largely listed as inhibitors; actives 0.56% (n = 390,000); AID 540317, 2011; further: nearly all actives have a fitted effect of over 70% in size
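HP1-beta protein (50 nM final) preincubated 30 min at room temperature with biotinylated H3(1-18)K9me3 peptide (50 nM) in PBS pH 7.4, 0.01% Tween-20, then compound added for 30 min. AlphaScreen streptavidin donor/nickel chelate acceptor beads (10 ug/mL final), 30 min dark, luminescence read.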
JMJD2A Tudor inh: qHTS Assay for Inhibitors of JMJD2A-Tudor Domain; actives 4.4% (n = 390,000); Lysine-specific demethylase 4A (Homo sapiens), O75164; AlphaScreen JMJD2A-Tudor / H3K4me3 peptide binding; Potency, µM (series often up to 114 µM), hits mostly inhibitors; further: nearly all actives have a fitted effect of over 50% in size
Target sequence (O75164 whole entry, looked up, the tested form may be a part): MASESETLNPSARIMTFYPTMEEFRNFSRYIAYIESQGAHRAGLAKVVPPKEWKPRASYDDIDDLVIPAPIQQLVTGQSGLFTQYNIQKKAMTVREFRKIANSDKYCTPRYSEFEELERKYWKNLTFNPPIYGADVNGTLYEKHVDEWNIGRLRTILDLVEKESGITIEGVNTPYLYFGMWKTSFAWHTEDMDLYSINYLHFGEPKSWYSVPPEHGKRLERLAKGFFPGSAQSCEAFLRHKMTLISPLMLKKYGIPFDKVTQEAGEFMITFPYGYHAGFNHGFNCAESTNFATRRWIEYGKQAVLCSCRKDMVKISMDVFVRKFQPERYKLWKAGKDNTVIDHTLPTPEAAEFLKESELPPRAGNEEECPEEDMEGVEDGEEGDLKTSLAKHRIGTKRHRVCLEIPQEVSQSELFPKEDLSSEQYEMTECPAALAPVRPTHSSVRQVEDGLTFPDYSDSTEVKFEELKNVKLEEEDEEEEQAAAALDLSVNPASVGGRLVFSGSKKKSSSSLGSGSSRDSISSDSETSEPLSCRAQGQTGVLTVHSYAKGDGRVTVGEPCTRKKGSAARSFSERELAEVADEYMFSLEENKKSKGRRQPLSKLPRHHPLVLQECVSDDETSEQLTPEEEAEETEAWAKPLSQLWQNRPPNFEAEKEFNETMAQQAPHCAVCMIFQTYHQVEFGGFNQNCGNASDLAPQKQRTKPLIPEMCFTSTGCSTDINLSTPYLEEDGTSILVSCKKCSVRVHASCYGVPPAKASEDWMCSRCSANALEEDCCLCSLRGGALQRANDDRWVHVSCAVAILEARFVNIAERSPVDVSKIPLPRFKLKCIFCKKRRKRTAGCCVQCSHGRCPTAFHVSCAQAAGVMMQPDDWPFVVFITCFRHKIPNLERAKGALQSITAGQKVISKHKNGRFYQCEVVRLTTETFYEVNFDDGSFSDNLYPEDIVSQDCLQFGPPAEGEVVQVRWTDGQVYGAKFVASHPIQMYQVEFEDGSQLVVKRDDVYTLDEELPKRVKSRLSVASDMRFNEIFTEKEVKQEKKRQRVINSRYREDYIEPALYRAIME
BAZ2B inh: qHTS Assay for Inhibitors of BAZ2B; AlphaScreen BAZ2B-H3K14Ac peptide displacement; Potency, µM (series often up to 114 µM), hits mostly inhibitors; actives 4.4% (n = 360,000); further: nearly all actives have a fitted effect of over 60% in size
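BAZ2B 50 nM plus b-H3(5-23)K14Ac 50 nM, PBS pH 7.4/0.01% Tween-20, 30 min RT; compound added (max 110 uM), 30 min RT; streptavidin donor/Ni-chelate acceptor beads 10 ug/mL final, 20 min dark; AlphaScreen read.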
G9a inh: qHTS Assay for Inhibitors of Histone Lysine Methyltransferase G9a. Histone-lysine N-methyltransferase EHMT2 (Homo sapiens), Q96KQ7. G9a H3K9 monomethylation, AlphaScreen, 2 h. Potency, µM (highest dose often 102 µM), actives largely listed as inhibitors. actives 8.8% (n = 350,000); further: nearly all actives have a fitted effect of over 75% in size
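Step 1: enzyme (final 20 nM) with compound, 15 min RT. Step 2: substrate peptide 500 nM and SAM 20 uM, 2 h RT. Step 3: anti-H3K9me1 antibody and AlphaScreen beads, 10 min, then plate read.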
Of the large screens only hits and unclear results are named; the others gave an inactive call. The call rests on the fitted dose curve; in most records, active means well fitted curve in the direction sought with a large enough effect; inconclusive means small, poorly fitted or top-dose-only effect, or another doubt; inactive means no such curve, though single readings can be large; an effect the other way counts as inactive or inconclusive.

COc1ccc(CN2CCN(C(=O)c3ccccc3F)CC2)c(OC)c1OC	HP1b chromo inh inconclusive, JMJD2A Tudor inh 1.8µM (no result: BAZ2B inh, G9a inh)
CC1CCN(C2=NC(=O)/C(=C/c3ccccc3F)S2)CC1	none
Cc1c(P(=S)(c2ccccc2)c2ccccc2)[n+]2ccccc2n1Cc1ccccc1	none (no result: GLS inhibitor, HP1b chromo inh, BAZ2B inh, G9a inh)
Cc1cc(C)c(C)c(OCCCN(C)C)c1	HP1b chromo inh inconclusive, JMJD2A Tudor inh 20µM, G9a inh inconclusive
COc1ccc(-n2c(=O)c3c4c(sc3n(Cc3ccc(C)cc3C)c2=O)CCC4)c(OC)c1	BAZ2B inh inconclusive, G9a inh inconclusive
CC1(C)CC(NNCCC#N)=CC(=[N+]2CCCC2)C1	G9a inh 39.8µM
CC(=O)CSc1ncnc2sc3c(c12)CCC(C)C3 (stereo unspecified)	G9a inh 39.8µM
O=C(Cn1c(=O)n(Cc2ccco2)c(=O)c2sc3ccccc3c21)Nc1ccc(F)cc1F	none
COc1ccc(CN2CCNC(=O)C2CC(=O)N(C)Cc2nc(C)cs2)c(OC)c1 (stereo unspecified)	G9a inh 50µM
COc1ccc(Nc2nc3c([nH]2)c(=O)[nH]c(=O)n3C)cc1	G9a inh 50.1µM
COc1cc(OC)c2c(-c3ccccc3)cc(=O)oc2c1C(CCN1CCCC(C)C1)c1ccc2c(c1)OCO2 (stereo unspecified)	JMJD2A Tudor inh 39.8µM, BAZ2B inh inconclusive
Nc1[nH]c(C(=O)c2ccccc2)c(-c2ccncc2)c1C(=O)NCCc1c[nH]c2ccccc12	none (no result: HP1b chromo inh, JMJD2A Tudor inh, BAZ2B inh, G9a inh)
Cc1ccc(N2C(=O)c3cccc4c(C(=O)O)ccc(c34)C2=O)cc1	none (no result: GLS inhibitor, HP1b chromo inh, JMJD2A Tudor inh)
O=C(N/N=C/c1ccccn1)c1cccc([N+](=O)[O-])c1	BAZ2B inh 45µM, G9a inh inconclusive
CC(C)CC(=O)Nc1sc2c(c1C(=O)O)CCCCC2	BAZ2B inh inconclusive, G9a inh 70.8µM
COc1ccccc1/C=C/c1nc(S(=O)(=O)c2ccccc2)c(N(C)C)o1	JMJD2A Tudor inh inconclusive, BAZ2B inh 71µM, G9a inh 35µM
Cc1ccc(S(=O)(=O)N2C[C@H]3C(=O)C[C@@H](c4ccc(Cl)cc4)N(S(=O)(=O)c4ccccc4C)[C@H]3C[C@H]2c2ccc(Cl)cc2)cc1	none (no result: HP1b chromo inh, JMJD2A Tudor inh, BAZ2B inh, G9a inh)
CCOc1ccc(/C=N/NC(=O)CN2CCSCC2)cc1	HP1b chromo inh inconclusive, JMJD2A Tudor inh 2µM, BAZ2B inh 50µM, G9a inh 10µM
O=C(CCc1nc2ccccc2c(=O)[nH]1)Nc1nc(-c2cccs2)cs1	G9a inh 44.7µM
CCCCN(CCCC)S(=O)(=O)c1ccc(NC(=O)Cc2cccs2)cc1	JMJD2A Tudor inh 45µM, BAZ2B inh inconclusive
Cc1ccc(NC(=O)C2CCN(S(=O)(=O)c3ccc4c(c3)NC(=O)C(C)S4)CC2)cc1Cl (stereo unspecified)	none
Cc1ccc(NC(=O)c2oc3ccc(S(=O)(=O)N4CCCCCC4)cc3c2C)c(C)c1	none
Oc1ccc(CN2CCC(Cc3ccccc3)CC2)c2cccnc12	JMJD2A Tudor inh 25.1µM, BAZ2B inh 20µM, G9a inh 35.5µM
CC(=O)NC(CC(=O)Nc1cccc(S(=O)(=O)N2CCOCC2)c1)c1ccccc1 (stereo unspecified)	none
CC1(O)C(c2ccccc2)=Nc2ccccc21 (stereo unspecified)	none (no result: HP1b chromo inh, JMJD2A Tudor inh, BAZ2B inh, G9a inh)
CCCCOc1cccc(C(=O)NC(=S)Nc2ccc(Cl)c(C(=O)O)c2)c1	BAZ2B inh inconclusive, G9a inh 11.2µM
COc1ccc(-n2c(-c3ccc(Cl)cc3Cl)n[nH]c2=S)c(OC)c1	GLS inhibitor 11µM, JMJD2A Tudor inh 13µM (no result: G9a inh)
O=C(Cc1cccc2ccccc12)NC(=S)Nc1cccc(C(=O)O)c1	BAZ2B inh inconclusive, G9a inh 15.8µM
O=C(Cc1cccc(F)c1)N1CCOCC1	none (no result: BAZ2B inh, G9a inh)
CSCCC(NC(=O)c1ccco1)c1nc2ccccc2[nH]1 (stereo unspecified)	none
COc1cc(C(=O)NCC(c2ccc(N(C)C)cc2)N2CCc3ccccc32)cc(OC)c1OC (stereo unspecified)	HP1b chromo inh inconclusive, JMJD2A Tudor inh 16µM, BAZ2B inh 13µM, G9a inh 18µM
